Screening data: PubChem BioAssay, several laboratories
Hits are enriched below; roughly 4.5% of the tested compounds scored in any of these assays.
697 NFkB inh: lowers PMA/ionomycin-induced NF-kB signal in 697 B cells; 697 B-cell NF-kB luciferase reporter, 16 h; inhibition, % at 4 µM; actives 0.33% (n = 330,000); in the data active = inhibition above about 35%
aSyn 5UTR inh: MLPCN primary screen, SNCA 5' untranslated region; alpha-synuclein 5'UTR reporter, inhibitor activity; inhibition, % (tested at 7.5 µM); actives 0.82% (n = 300,000); in the data active = inhibition above about 60%;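 also: H4 neuroglioblastoma cells stably carrying SNCA 5'UTR luciferase fusion; 0% = DMSO wells and 100% = positive control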
Jurkat NFkB inh: lowers PMA/ionomycin-induced NF-kB signal in Jurkat cells. PMA/ionomycin-induced NF-kB luciferase reporter, luminescence. inhibition, % at 4 µM. actives 0.53% (n = 330,000). AID 435003; in the data active = inhibition above about 50%
CSC inhib: cancer stem cell inhibition; actives 1.1% (n = 300,000); cancer stem cell-like cells viability, luminescence; inhibition, % at 7.5 µM; in the data active = inhibition above about 75%; tested in HMLE shEcad cells
Gli-Sufu antag: Gli-Sufu pathway antagonism. Sufu-KO-LIGHT fibroblasts, Gli luciferase reporter luminescence. inhibition, % at 5 µM. actives 0.74% (n = 340,000);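 active = inhibition above about 55%, limit read from the data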;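 also: 0% = DMSO-treated cells and 100% = wells with medium but no cells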
Mdm2 MdmX PPI: disrupts the human Mdm2-MdmX interaction | O15151+Q00987 | SaOS-2 split-luciferase Mdm2/MdmX complementation, luminescence | inhibition, % at 8 µM | actives 3% (n = 330,000) | AID 485346;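 active = inhibition of at least 50% at 8 µM in the primary screen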
Target sequence (O15151 whole entry, looked up): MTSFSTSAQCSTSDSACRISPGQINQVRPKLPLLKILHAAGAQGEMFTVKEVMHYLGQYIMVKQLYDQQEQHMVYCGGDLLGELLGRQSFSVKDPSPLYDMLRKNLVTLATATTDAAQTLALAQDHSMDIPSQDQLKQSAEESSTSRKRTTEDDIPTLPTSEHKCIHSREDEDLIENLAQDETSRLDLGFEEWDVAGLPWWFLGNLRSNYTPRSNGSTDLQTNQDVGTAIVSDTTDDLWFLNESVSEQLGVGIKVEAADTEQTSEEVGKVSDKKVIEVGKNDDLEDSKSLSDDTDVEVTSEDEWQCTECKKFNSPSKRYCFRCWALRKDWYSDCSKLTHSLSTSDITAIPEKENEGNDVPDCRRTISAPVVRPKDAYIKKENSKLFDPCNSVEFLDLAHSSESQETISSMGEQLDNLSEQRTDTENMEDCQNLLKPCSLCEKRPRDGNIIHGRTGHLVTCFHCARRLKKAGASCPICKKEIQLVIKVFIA
Target sequence (Q00987 whole entry, looked up): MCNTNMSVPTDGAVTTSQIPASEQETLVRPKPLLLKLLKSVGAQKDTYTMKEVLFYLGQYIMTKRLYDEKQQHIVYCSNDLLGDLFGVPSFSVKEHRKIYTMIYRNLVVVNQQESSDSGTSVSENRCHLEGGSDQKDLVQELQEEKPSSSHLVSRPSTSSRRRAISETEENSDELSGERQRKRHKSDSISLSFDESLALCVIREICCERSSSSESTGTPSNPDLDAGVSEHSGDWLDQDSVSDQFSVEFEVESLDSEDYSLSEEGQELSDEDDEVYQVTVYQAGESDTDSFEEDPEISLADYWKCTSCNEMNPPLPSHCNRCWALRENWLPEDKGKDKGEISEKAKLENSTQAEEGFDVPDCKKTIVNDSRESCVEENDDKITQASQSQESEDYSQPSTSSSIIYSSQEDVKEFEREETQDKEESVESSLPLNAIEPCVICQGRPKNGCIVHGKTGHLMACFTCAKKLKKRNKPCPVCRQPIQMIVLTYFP
* marks the source's active call; other numbers are inactive results.

Cc1nc2sccn2c(=O)c1CCN1CCC(=C(c2ccc(F)cc2)c2ccc(F)cc2)CC1 was read as 697 NFkB inh 9, aSyn 5UTR inh -5, Jurkat NFkB inh 10, CSC inhib 79*, Gli-Sufu antag 17 and Mdm2 MdmX PPI 37.
Screening CCCCCCCn1c2c(c(=N)c3c1CCC3)CCCC2 returned aSyn 5UTR inh 83* and Gli-Sufu antag 90*.
Screening CC(=O)Nc1c(-c2ccccc2)nc2cc(C)ccn12 returned 697 NFkB inh 7, aSyn 5UTR inh 2, Jurkat NFkB inh -10, CSC inhib -7, Gli-Sufu antag -7 and Mdm2 MdmX PPI 10.
`COc1ccc2sc(-c3ccc(N(C)C)cc3)c(C#CC(C)(C)O)c2c1` gave 697 NFkB inh -40, Jurkat NFkB inh -17, CSC inhib 66, Gli-Sufu antag -6 and Mdm2 MdmX PPI 26.
For CCC(C(=O)Nc1cc(OC)c(NC(=O)c2ccccc2)cc1OC)c1ccccc1 (stereo not drawn) the results were 697 NFkB inh -29, aSyn 5UTR inh 13, Jurkat NFkB inh -11, CSC inhib 79*, Gli-Sufu antag 9 and Mdm2 MdmX PPI -3.
`CN(C)c1ccc(/C=C/c2cc[n+]([O-])cc2)cc1` gave 697 NFkB inh -20, aSyn 5UTR inh -114, Jurkat NFkB inh -18, CSC inhib -15 and Mdm2 MdmX PPI 5.
For O=C(NCc1cccs1)c1nc2c(nnn2Cc2ccccc2Cl)c(=O)[nH]1 the results were aSyn 5UTR inh 77*, CSC inhib 111* and Gli-Sufu antag -3.
CCC(C)[C@@H](CN)NCC1(c2ccccc2)CC1 (stereo partly drawn) was read as 697 NFkB inh -11, Jurkat NFkB inh 7, CSC inhib -11, Gli-Sufu antag -3 and Mdm2 MdmX PPI -38.
COC(=O)C(C)NC(=O)C1CCCN1C(=O)CNC(=O)OCc1ccccc1 (stereo not drawn) was read as 697 NFkB inh -4, aSyn 5UTR inh -4, Jurkat NFkB inh 2, CSC inhib -6, Gli-Sufu antag -34 and Mdm2 MdmX PPI 17.
For Cc1ccc(C(=O)N2C(=O)C(c3ccccc3)Oc3ccccc32)cc1 (stereo not drawn) the results were 697 NFkB inh -8, aSyn 5UTR inh 93*, Jurkat NFkB inh -33, CSC inhib 14, Gli-Sufu antag 2 and Mdm2 MdmX PPI 25.
O=C1c2[nH]nc(-c3ccccc3O)c2C(c2ccc(F)cc2)N1Cc1ccco1 (stereo not drawn) was read as 697 NFkB inh -3, aSyn 5UTR inh 11, Jurkat NFkB inh -10, CSC inhib 4, Gli-Sufu antag 5 and Mdm2 MdmX PPI -28.
Cc1ccccc1-c1noc(-c2ccc(O)cc2)n1 was read as 697 NFkB inh -123, aSyn 5UTR inh -226, Jurkat NFkB inh -115, CSC inhib 96*, Gli-Sufu antag -92 and Mdm2 MdmX PPI -132.
`CC(C)Cn1c(=O)[nH]c(=O)c2c(C(F)(F)F)cc(-c3ccccc3)nc21` gave 697 NFkB inh -13, aSyn 5UTR inh 20, Jurkat NFkB inh 5, CSC inhib 18, Gli-Sufu antag 16 and Mdm2 MdmX PPI 0.
For CCCN(C(=O)c1ccc([N+](=O)[O-])c(C)c1)c1c(N)n(Cc2ccccc2)c(=O)[nH]c1=O the results were 697 NFkB inh 1, Jurkat NFkB inh 1, CSC inhib -2, Gli-Sufu antag -2 and Mdm2 MdmX PPI 26.
Screening Nc1nnc(SCC(=O)OCC(=O)NC2CCCCC2)s1 returned 697 NFkB inh -23, aSyn 5UTR inh 10, Jurkat NFkB inh -10, CSC inhib 92*, Gli-Sufu antag -2 and Mdm2 MdmX PPI -10.
Screening CC(NC(=O)COC(=O)CN1C(=O)NC2(CCCC2)C1=O)c1ccc(F)cc1 (stereo not drawn) returned Gli-Sufu antag -9.
Screening CC(C)CC(=O)N1CCC(N(CCc2ccccc2)Cc2ccccc2)CC1 returned 697 NFkB inh -1, aSyn 5UTR inh 17, Jurkat NFkB inh -5, CSC inhib 1, Gli-Sufu antag 19 and Mdm2 MdmX PPI 6.
Cc1ccc(-n2nnnc2Sc2ccc(S(=O)(=O)NCCN(C)C)cc2[N+](=O)[O-])cc1 was read as aSyn 5UTR inh -93, CSC inhib 99* and Gli-Sufu antag 13.
Screening COc1ccc(CCNc2cc(C)nc3c(-c4ccc(Cl)cc4)cnn23)cc1OC returned 697 NFkB inh 13, aSyn 5UTR inh -17, Jurkat NFkB inh -7, CSC inhib 92*, Gli-Sufu antag 0 and Mdm2 MdmX PPI 39.
Screening Cc1csc(NC(=O)c2cc3c(s2)CCCCC3)n1 returned 697 NFkB inh -70, aSyn 5UTR inh 92*, Jurkat NFkB inh -90, CSC inhib 46, Gli-Sufu antag -36 and Mdm2 MdmX PPI 2.
`N#C/C(=C/c1ccc(Sc2nc3ccccc3[nH]2)o1)c1cccc(F)c1` gave 697 NFkB inh -4, aSyn 5UTR inh -39, Jurkat NFkB inh -5, CSC inhib 54, Gli-Sufu antag -4 and Mdm2 MdmX PPI 22.
Screening C[C@H](NC(=O)c1nc[nH]c1C(=O)N1CCN(C(=O)OC(C)(C)C)CC1)C(=O)OC(C)(C)C returned 697 NFkB inh 3, Jurkat NFkB inh 0, CSC inhib 16, Gli-Sufu antag -15 and Mdm2 MdmX PPI 7.
For O=[N+]([O-])c1cccc(-c2nnc(-c3ccccc3)o2)c1 the results were 697 NFkB inh -66, aSyn 5UTR inh 68*, Jurkat NFkB inh -66, CSC inhib -13, Gli-Sufu antag -112 and Mdm2 MdmX PPI -77.
For CCOc1ccc(S(=O)(=O)Nc2cc(OC)ccc2OC)cc1 the results were 697 NFkB inh 4, aSyn 5UTR inh 81*, Jurkat NFkB inh 40, CSC inhib 57, Gli-Sufu antag 27 and Mdm2 MdmX PPI 48.
Screening COC(=O)C1C(=O)C2=C(CC1C)NC(=O)CC2c1cccc(C)c1 (stereo not drawn) returned 697 NFkB inh -3, aSyn 5UTR inh -11, Jurkat NFkB inh 9, CSC inhib 101*, Gli-Sufu antag -3 and Mdm2 MdmX PPI -7.
CCN1C(=O)[C@@H]2[C@@H](c3ccc(-c4ccc(C(C)=O)cc4)cc3)N3CCCC[C@@]3(C(=O)OC)[C@@H]2C1=O was read as 697 NFkB inh -18, aSyn 5UTR inh 10, Jurkat NFkB inh -3, CSC inhib 7, Gli-Sufu antag 8 and Mdm2 MdmX PPI 12.
Oc1c(Cl)cc(Cl)cc1/C=N/NC(=S)NC1CC2C=CC1C2 (stereo not drawn) was read as 697 NFkB inh -24, aSyn 5UTR inh 27, Jurkat NFkB inh 1, CSC inhib 100*, Gli-Sufu antag -35 and Mdm2 MdmX PPI 37.
Cc1ccc(-n2c(SC3CCOC3=O)nc3ccccc3c2=O)cc1 (stereo not drawn) was read as 697 NFkB inh 13, aSyn 5UTR inh -5, Jurkat NFkB inh 2, CSC inhib -1 and Mdm2 MdmX PPI 15.
